Records with an inconclusive call do not appear. Active and inactive are the calls of the source. Unless noted, calls come from the whole dose curve; as a rule, active = well fitted curve in either direction with a large enough effect (not every such curve was filed as active); inconclusive = small, poorly fitted or top-dose-only effect, or another doubt; inactive = flat fitted curve, though single readings scatter.
Assays:
[1] = tested on: HIV-1 nucleocapsid protein NCp7 (binding to TG oligonucleotide); experiment: HIV Nucleocapsid (AID 346; call rule not given here;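 note: potency is the fitted concentration of half-maximal effect; potency is for inhibitors that block NC binding and lower polarization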); details: HIV-1 NC / fluorescein-TGTGTGTG probe, fluorescence polarization
Procedure, shortened: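 HIV-1 NC (100 nM) binding to fluorescein-labelled ssDNA TG4xF (10 nM) in Hepes pH 7.5, 250mM NaCl, 1uM ZnCl2, TCEP and 2-mercaptoethanol; compounds pin-transferred, 1 hr room temperature, fluorescence polarization read on CCD imager.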

[2] = target: Lysosomal acid glucosylceramidase (Homo sapiens) (UniProt P04062); experiment: Glucocerebrosidase-p2 (AID 348; in the data active = potency below about 10 µM; note: potency is the fitted concentration of half-maximal effect); details: purified GBA, blue fluorogenic substrate, 40 min
Chain of Lysosomal acid glucosylceramidase (Homo sapiens) (P04062 whole entry, looked up): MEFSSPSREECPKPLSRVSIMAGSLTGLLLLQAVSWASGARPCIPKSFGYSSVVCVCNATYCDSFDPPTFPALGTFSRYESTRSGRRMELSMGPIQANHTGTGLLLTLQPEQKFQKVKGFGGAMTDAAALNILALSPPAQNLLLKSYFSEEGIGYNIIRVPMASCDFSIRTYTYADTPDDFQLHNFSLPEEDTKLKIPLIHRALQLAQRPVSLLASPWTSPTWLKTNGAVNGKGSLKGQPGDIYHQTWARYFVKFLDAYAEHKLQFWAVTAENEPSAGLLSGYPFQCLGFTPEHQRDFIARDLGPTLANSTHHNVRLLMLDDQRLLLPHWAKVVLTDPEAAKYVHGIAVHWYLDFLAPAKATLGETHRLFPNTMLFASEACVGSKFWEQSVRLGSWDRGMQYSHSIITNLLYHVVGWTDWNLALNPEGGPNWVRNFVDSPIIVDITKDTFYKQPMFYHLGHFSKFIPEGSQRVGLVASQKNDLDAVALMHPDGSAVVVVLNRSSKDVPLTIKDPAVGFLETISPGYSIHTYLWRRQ
Procedure, shortened: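 Normal human glucocerebrosidase (0.2 nM) with blue fluorogenic substrate (80 uM final) in citrate/phosphate pH 5.9 with 10mM sodium taurocholate, 0.01% tween-20; 40 min RT, NaOH/glycine stop; fluorescence Ex 365/Em 440; AC50 from a titration from 0.6 nM upwards.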

[3] = AP1 Signaling Pathway (AID 357); details: ME-180 AP-1-bla reporter, EGF-induced, beta-lactamase ratio, 5 h; series mostly up to 17.2 µM;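 note: ME-180 reporter cells stimulated with EGF at its EC50 level; % is set by controls: 0 for no effect and ±100 for the full control effect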
Procedure, shortened: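 Modulation of EGF-driven AP-1 transcription was assessed with a beta-lactamase reporter in ME-180 cells. Compound and EC50 EGF were co-incubated 5 hours at 37 °C before 2.5-hour CCF4 loading at room temperature and dual-emission reading.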

[4] = NFAT Signaling Pathway (AID 444); details: Jurkat NFAT-bla M1, carbachol, beta-lactamase ratio, 5 h; at 7.69 µM (top of the series);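 note: carbachol stimulus at about its EC50 of 1 µM final; % is set by controls: 0 for no effect and ±100 for the full control effect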
Procedure, shortened: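 Jurkat cells carrying an NFAT-driven β-lactamase reporter and co-transfected muscarinic M1 receptor were treated with compound plus carbachol (1 uM final, an EC50 level) for 5 h at 37 °C. CCF4 loading followed for 1 h at RT; 460/530 nm ratio gave %activity.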

[5] = Stat Signaling Pathway (AID 446); details: ME-180 SIE beta-lactamase reporter, IL-6 stimulated, 5 h; series mostly up to 17.2 µM;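 note: ME-180 cervical cancer cells given 40 pM IL-6 alongside compound; SIE-controlled beta-lactamase reporter measured as 460/530 nm FRET emission ratio; % is set by controls: 0 for no effect and ±100 for the full control effect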
Procedure, shortened: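 FRET read-out (405 nm excitation, 460/530 nm emission) of a beta-lactamase reporter under a STAT-inducible element in ME-180 cervical carcinoma cells. Cells with compound receive 40 pM IL-6 for 5 h. Values are normalised to AC90 stimulation and AC90 JAK-inhibitor controls.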

[6] = target: Glucocorticoid receptor (Homo sapiens) (UniProt P04150); experiment: GR-EFC Redistribution (AID 451; calls by dose curve; note: potency is the fitted concentration of half-maximal effect); details: CHO-K1 GR-EFC translocation, beta-gal luminescence, 2 h
Chain of Glucocorticoid receptor (Homo sapiens) (P04150 whole entry, looked up, the tested form may be a part): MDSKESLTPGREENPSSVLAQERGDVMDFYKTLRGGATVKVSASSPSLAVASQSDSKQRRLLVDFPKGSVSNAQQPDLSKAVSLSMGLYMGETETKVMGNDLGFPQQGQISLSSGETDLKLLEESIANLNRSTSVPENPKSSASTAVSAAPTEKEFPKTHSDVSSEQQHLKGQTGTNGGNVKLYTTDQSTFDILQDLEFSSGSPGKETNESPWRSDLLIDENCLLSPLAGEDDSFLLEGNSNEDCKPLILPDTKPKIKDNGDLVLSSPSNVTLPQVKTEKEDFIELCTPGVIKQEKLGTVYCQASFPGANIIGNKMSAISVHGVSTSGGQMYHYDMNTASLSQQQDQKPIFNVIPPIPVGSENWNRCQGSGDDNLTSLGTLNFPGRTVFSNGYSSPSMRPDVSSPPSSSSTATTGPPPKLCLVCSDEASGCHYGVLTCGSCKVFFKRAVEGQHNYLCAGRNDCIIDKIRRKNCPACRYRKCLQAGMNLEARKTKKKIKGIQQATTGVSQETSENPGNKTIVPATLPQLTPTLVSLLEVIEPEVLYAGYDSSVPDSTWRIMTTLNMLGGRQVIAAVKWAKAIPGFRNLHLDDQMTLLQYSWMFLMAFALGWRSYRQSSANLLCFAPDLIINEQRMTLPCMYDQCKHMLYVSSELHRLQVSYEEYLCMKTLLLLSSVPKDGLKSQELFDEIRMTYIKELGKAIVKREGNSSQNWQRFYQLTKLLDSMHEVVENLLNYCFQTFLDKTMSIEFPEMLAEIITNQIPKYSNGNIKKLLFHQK
Procedure, shortened: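 CHO-K1 cells stably expressing nuclear-localized β-gal enzyme acceptor and GR fused C-terminally to the enzyme donor fragment; ligand-driven nuclear translocation restores β-gal by complementation. Compounds titrated up to 46 uM final, 2 h at 37 °C; luminescence read.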

[7] = target: Mitogen-activated protein kinase 10 (Mus musculus) (UniProt Q61831); experiment: JNK3 AlphaScreen Assay (AID 530); details: JNK3 lysate, c-Jun phosphorylation; series mostly up to 57.1 µM;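 note: kinase came from lysate of stimulated human HepG2 cells; signal reports phosphorylation of biotinylated GST-cJun 1-79 at Ser73 with 10 µM ATP; % is set by controls: 0 for no effect and ±100 for the full control effect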
Procedure, shortened: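 Phosphorylation of biotinylated GST-cJun(1-79) at Ser73 is measured by AlphaScreen proximity luminescence. Enzyme is JNK3 in HepG2 lysates activated with interleukin-1beta and tumor necrosis factor alpha; ATP is 10 uM final.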

[8] = target: 3',5'-cyclic-AMP phosphodiesterase 4B (Homo sapiens) (UniProt Q07343); experiment: qHTS Assay for Inhibitors of PDE-IV (AID 607; active = well fitted activation curve with a large enough effect in the main read-out, with a control signal flat, not every such curve was filed as active; note: % of control where 0% means no effect); details: HEK293 ACTOne CNG channel cells, membrane potential fluorescence; series mostly up to 22.9 µM
Chain of 3',5'-cyclic-AMP phosphodiesterase 4B (Homo sapiens) (Q07343 whole entry, looked up): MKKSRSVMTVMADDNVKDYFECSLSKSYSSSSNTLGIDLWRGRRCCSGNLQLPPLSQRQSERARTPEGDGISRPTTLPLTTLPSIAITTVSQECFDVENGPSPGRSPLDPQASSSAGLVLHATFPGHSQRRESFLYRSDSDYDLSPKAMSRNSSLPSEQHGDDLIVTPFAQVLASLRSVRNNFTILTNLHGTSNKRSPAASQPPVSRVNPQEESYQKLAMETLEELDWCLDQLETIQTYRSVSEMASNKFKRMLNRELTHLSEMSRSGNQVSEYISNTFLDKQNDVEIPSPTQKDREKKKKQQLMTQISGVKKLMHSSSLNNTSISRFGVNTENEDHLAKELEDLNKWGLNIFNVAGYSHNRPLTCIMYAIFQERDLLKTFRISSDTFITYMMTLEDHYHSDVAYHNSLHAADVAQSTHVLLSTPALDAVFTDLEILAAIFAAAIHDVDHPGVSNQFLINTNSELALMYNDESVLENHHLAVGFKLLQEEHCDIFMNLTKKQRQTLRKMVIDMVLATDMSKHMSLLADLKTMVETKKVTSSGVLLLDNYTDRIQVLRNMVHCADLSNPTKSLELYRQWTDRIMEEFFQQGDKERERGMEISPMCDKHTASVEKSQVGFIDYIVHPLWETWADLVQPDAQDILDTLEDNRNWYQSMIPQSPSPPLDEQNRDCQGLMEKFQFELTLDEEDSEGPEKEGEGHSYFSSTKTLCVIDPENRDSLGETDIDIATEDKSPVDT
Procedure, shortened: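 Cell-based read-out of cAMP via a modified cyclic nucleotide-gated channel and membrane potential dye (535/590 nm) in HEK293 cells expressing PDE4 endogenously. Compounds tested up to 22.9 uM final; 100 uM RO 20-1724 reference.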

[9] = qHTS Assay for Lipid Storage Modulators (AID 1519; calls by dose curve); details: Drosophila S3 cells, BODIPY lipid droplet/cell ratio, laser cytometry, cells loaded with oleic acid; for activity change, negative = inhibition: at 57.5 µM (top of the series)
Procedure, shortened: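 Cells seeded at 5,000 per well were treated with compounds over a concentration series and loaded with oleic acid (400 uM, as added). Lipid droplet fluorescence (488 nm excitation, 500-530 nm channel) was read by laser-scanning cytometry and normalized to 20 uM Triacsin C.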

[10] = Primary qHTS for small molecule stabilizers of the endoplasmic reticulum resident proteome: Secreted ER Calcium Modulated Protein (SERCaMP) assay (AID 1508630; active = well fitted curve in the direction sought with a large enough effect; an effect the other way counts as inactive or inconclusive; note: % is set by controls: 0 for no effect and ±100 for the full control effect); details: SH-SY5Y GLuc-SERCaMP (Gaussia luciferase released on ER calcium loss) secretion, thapsigargin, luminescence; series mostly up to 38.4 µM
Procedure, shortened: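 The SH-SY5Y reporter protocol was run at 3 concentrations up to 38.3 uM (primary) or 11 concentrations (follow-up): 16 h compound, 100 nM thapsigargin for 4 h, then extracellular luciferase luminescence.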

[11] = target: Cytochrome P450 1A2 (Homo sapiens) (UniProt P05177); experiment: p450-cyp1a2 (AID 410; calls by dose curve; note: potency is the fitted concentration of half-maximal effect;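 for activity change, negative = inhibition: -100% = full effect of reference inhibitor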); details: recombinant CYP1A2, luciferin-ME demethylation, luminescence; series mostly up to 25.6 µM
Chain of Cytochrome P450 1A2 (Homo sapiens) (P05177 whole entry, looked up): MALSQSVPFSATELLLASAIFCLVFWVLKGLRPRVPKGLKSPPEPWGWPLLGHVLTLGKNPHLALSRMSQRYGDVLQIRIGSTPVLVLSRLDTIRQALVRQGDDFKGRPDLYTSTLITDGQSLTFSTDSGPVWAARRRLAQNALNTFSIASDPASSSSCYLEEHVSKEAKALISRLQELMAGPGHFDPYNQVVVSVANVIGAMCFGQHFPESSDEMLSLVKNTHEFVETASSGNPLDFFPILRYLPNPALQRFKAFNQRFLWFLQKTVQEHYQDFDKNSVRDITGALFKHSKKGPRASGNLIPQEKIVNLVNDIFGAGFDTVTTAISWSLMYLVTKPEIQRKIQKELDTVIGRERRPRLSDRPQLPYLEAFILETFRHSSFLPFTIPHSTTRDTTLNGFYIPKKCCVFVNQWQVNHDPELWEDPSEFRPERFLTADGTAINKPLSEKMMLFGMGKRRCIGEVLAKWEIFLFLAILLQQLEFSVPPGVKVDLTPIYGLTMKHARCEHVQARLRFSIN
Procedure, shortened: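 Luminescent demethylation readout: Luciferin-ME (100uM, equal to Km) turned over by 20nM CYP1A2 for 60 min at room temperature after NADPH regeneration addition, following 10 min compound preincubation. Normalization used 57 uM furafylline as full inhibition.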

[12] = target: Cytochrome P450 3A4 (Homo sapiens) (UniProt P08684); experiment: qHTS Assay for Inhibitors and Substrates of Cytochrome P450 3A4 (AID 884; active = well fitted curve in the direction sought with a large enough effect; an effect the other way counts as inactive or inconclusive; note: % is set by controls: 0 for no effect and ±100 for the full control effect; nearly all actives have a fitted effect of over 50% in size); details: recombinant CYP3A4, Luciferin-PPXE luminescence; series mostly up to 57.1 µM
Chain of Cytochrome P450 3A4 (Homo sapiens) (P08684 whole entry, looked up): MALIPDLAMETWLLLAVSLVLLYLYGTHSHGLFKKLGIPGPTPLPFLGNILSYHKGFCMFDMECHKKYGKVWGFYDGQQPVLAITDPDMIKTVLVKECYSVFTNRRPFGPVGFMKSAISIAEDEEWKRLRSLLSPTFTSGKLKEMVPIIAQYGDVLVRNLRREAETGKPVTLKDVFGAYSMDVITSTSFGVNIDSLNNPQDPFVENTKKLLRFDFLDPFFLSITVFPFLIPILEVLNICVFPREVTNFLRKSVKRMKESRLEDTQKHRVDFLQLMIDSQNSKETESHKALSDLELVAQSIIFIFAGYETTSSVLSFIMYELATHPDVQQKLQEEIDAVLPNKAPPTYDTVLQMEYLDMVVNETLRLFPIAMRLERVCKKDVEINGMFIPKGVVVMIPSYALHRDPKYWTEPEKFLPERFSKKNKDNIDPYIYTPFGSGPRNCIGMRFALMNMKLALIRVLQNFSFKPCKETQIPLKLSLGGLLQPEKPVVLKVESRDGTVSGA
Procedure, shortened: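 Luminescent readout of luciferin produced by CYP3A4 (20 nM) dealkylation of Luciferin-PPXE, 25 uM (its KM). NADPH-driven reaction ran 60 min at RT after 10 min compound preincubation; data scaled to 57 uM ketoconazole as 100% inhibition.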

[13] = qHTS Assay for Identification of Small Molecule Agonists for Hypoxia Response Element Signaling Pathway (AID 914; active = well fitted activation curve with a large enough effect in the signal ratio, with a control signal flat, not every such curve was filed as active; the % refers to the signal ratio; note: % of control where 0% means no effect); details: ME-180 (cervical carcinoma) HRE-bla reporter, beta-lactamase ratio, CoCl2, 17 h; activation: stronger effect = higher value
Procedure, shortened: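 A beta-lactamase reporter under hypoxia response element control in ME-180 cells served as the system. Compound titrations plus EC50 CoCl2 ran 17 h at 37 degrees Celsius; AC50 values were fitted from %Activity.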

[14] = target: Cytochrome P450 3A4 (Homo sapiens) (UniProt P08684); experiment: qHTS Assay for Activators of Cytochrome P450 3A4 (AID 885; active = well fitted curve in the direction sought with a large enough effect; an effect the other way counts as inactive or inconclusive; note: nearly all actives have a fitted effect of over 65% in size); details: recombinant CYP3A4, Luciferin-PPXE luminescence, 60 min; series mostly up to 57.1 µM
Procedure, shortened: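 Luminescent readout of luciferin formed from 25 uM Luciferin-PPXE (KM level) by 20 nM CYP3A4 in 200 mM KPO4, with 60 min NADPH-driven reaction at room temperature after 10 min compound exposure. Ketoconazole (57 uM) defined 100% inhibition.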

[15] = measured here: cell count channel max response
[16] = measured here: lipid channel max response

CN1CCC2(CC1)CCN(C(=O)c1ccco1)CC2
24.5%: max response [9, 16]
inactive: Potency [1] > 20 µM | Potency [2] > 11.4 µM | outcome [3] | activity change, negative = inhibition [4] -4.13% | outcome [5] | Potency [6] > 46 µM | outcome [7] | Potency [8] | activity change, negative = inhibition [9] 1.82% | outcome [10]
21.1%: max response [9, 15]

O=C(Oc1ccccc1)N1CCC2(CCN(Cc3ccccc3)CC2)CC1
6.48%: max response [9, 16]
inactive: Potency [1] > 20 µM | Potency [2] > 11.4 µM | outcome [3] | Potency [11] | outcome [5] | Potency [6] > 46 µM | outcome [7] | Potency [8] | Potency [12] | activity change, negative = inhibition [9] 2.23% | outcome [10]
2.36%: max response [9, 15]

C[C@@H]1C[C@@H](O)[C@@]2(O)[C@]13CC(=O)OC[C@]2(C)[C@@](C)(O)C(=O)C3
inactive: outcome [10]

N#Cc1cccc(NC(=O)N2CC3(CCN(C(=O)Oc4ccccc4)CC3)C2)c1
2.3%: max response [9, 16]
-4.33%: max response [9, 15]
inactive: Potency [1] > 20 µM | outcome [3] | activity change, negative = inhibition [4] 17.6% | outcome [5] | Potency [6] > 46 µM | outcome [7] | Potency [8] | Potency [12] | activation [13] -17.9% | activity change, negative = inhibition [9] 1.56% | outcome [10]

O=C(Oc1ccccc1)N1CCC2(CC1)CCN(C(c1ccccc1)c1ccccc1)CC2
5.73%: max response [9, 15]
13.3%: max response [9, 16]
inactive: Potency [1] > 20 µM | Potency [2] > 11.4 µM | outcome [3] | activity change, negative = inhibition [4] -0.91% | outcome [5] | Potency [6] > 46 µM | outcome [7] | activity change, negative = inhibition [9] 4.05% | outcome [10]

CS(=O)(=O)N1CCC2(CCCN(Cc3ccncc3)C2)CC1
25.1%: max response [9, 16]
inactive: Potency [1] > 20 µM | outcome [3] | activity change, negative = inhibition [4] -20.7% | outcome [5] | Potency [6] > 46 µM | outcome [7] | Potency [8] | activity change, negative = inhibition [9] 6.09% | outcome [10]
15.9%: max response [9, 15]

c1cnc(N2CCCC3(CCNCC3)C2)nc1
inactive: Potency [1] > 20 µM | outcome [3] | activity change, negative = inhibition [4] -26.8% | Potency [6] > 46 µM | outcome [7] | Potency [8] | activation [13] 6.96% | activity change, negative = inhibition [9] 7.13% | outcome [10]
19.3%: max response [9, 16]
9.32%: max response [9, 15]

CC(C)CN1CCC2(CC1)CCN(C(=O)Oc1ccccc1)CC2
1.23%: max response [9, 16]
inactive: Potency [1] > 20 µM | Potency [2] > 11.4 µM | outcome [3] | Potency [11] | outcome [5] | Potency [6] > 46 µM | outcome [7] | Potency [8] | activity change, negative = inhibition [9] 3.6% | outcome [10]
-4.31%: max response [9, 15]

c1ccc(CN2CC[C@@]3(CCCNC3)C2)cc1
inactive: Potency [1] > 20 µM | Potency [2] > 11.4 µM | outcome [3] | Potency [11] | activity change, negative = inhibition [4] 2.89% | outcome [5] | Potency [6] > 46 µM | outcome [7] | Potency [8] | Potency [14] | activation [13] 10.9% | activity change, negative = inhibition [9] 3.83% | outcome [10]
8.29%: max response [9, 15]
14.7%: max response [9, 16]

Cc1noc(C)c1C(=O)N1CCC[C@@]2(CCN(CC(C)C)C2)C1
6.03%: max response [9, 15]
15.4%: max response [9, 16]
inactive: Potency [1] > 20 µM | Potency [2] > 11.4 µM | outcome [3] | activity change, negative = inhibition [4] 12.5% | Potency [6] > 46 µM | outcome [7] | Potency [8] | activity change, negative = inhibition [9] 5.3% | outcome [10]

CC1(C)C2C[C@@H](O)[C@]3(C)C(CC[C@@]4(C)[C@H](c5ccoc5)C[C@H]5O[C@]543)[C@@]2(C)[C@@H](O)C[C@H]1O (some centres undefined)
inactive: outcome [10]

CC(C)NC(=O)N1CCCC2(CCN(C(=O)Oc3ccccc3)CC2)C1
29.9%: max response [9, 16]
27.7%: max response [9, 15]
inactive: Potency [1] > 20 µM | outcome [3] | outcome [5] | Potency [6] > 46 µM | outcome [7] | Potency [8] | Potency [14] | activity change, negative = inhibition [9] 6.21% | outcome [10]
active: Potency [11] 12.6 µM

COC(=O)N1CCC2(CCCN(C)C2)CC1
6.44%: max response [9, 15]
inactive: Potency [1] > 20 µM | Potency [2] > 11.4 µM | outcome [3] | outcome [5] | Potency [6] > 46 µM | Potency [8] | activity change, negative = inhibition [9] 0.789% | outcome [10]
8.69%: max response [9, 16]

CCCOC(=O)c1cc2c(cn1)[nH]c1ccccc12
inactive: outcome [10]

c1ccc(CN2CCCC3(CCNCC3)C2)cc1
inactive: outcome [3] | Potency [11] | outcome [5] | Potency [6] > 46 µM | outcome [7] | Potency [8] | activity change, negative = inhibition [9] 2.49% | outcome [10]
3.6%: max response [9, 15]
7.81%: max response [9, 16]

From PubChem BioAssay (NCATS)
